Source: PubChem BioAssay AID1159580 (chemical genetic matrix, 2015)
Where “and” joins values, the source holds several entries; their conditions need not be identical. Equal entries are not always repeated. About 2,000 (36%) of roughly 5,500 compounds were called active. About 18% were inconclusive and are not listed. No stated cut-off is given here; in the data, active means normalized growth mostly below about 0.91 (no sharp cut-off); inconclusive means no clear call, values can overlap the other calls; inactive means mostly above about 0.92. Some of the results follow.

Assay: chemical genetic growth profiling, strain panel (AID 1159580);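 further: tested at 20 µM; growth read once vehicle control cultures reached saturation at 30 °C; 1 = growth at the plate median or of vehicle wells; lower values mean less growth of the strain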
Conditions: S. cerevisiae deletion strains, growth OD

Measured: normalized growth

CC(C)CCCC(C)C1CCC2C3C[C@@H](O)[C@@]4(O)C[C@@H](O)CC[C@]4(C)C3CC[C@]12C (stereo partly drawn)
active: locus YAL026C, strain drs2, hits give low values 0.843 | locus YDR137W, strain rgp1, hits give low values 0.493 | locus YLR262C, strain YPT6 (second series), hits give low values 0.502
inactive: locus YAL013W, strain DEP1, hits give low values 1.01 | locus YAL021C, strain ccr4, hits give low values 0.951 | locus YAL030W, strain snc1, hits give low values 0.988 | locus YBL061C, strain skt5, hits give low values 0.986 | locus YBR009C, strain hhf1, hits give low values 0.972 | locus YBR021W, strain FUR4, hits give low values 1.06 | locus YBR023C, strain chs3, hits give low values 0.994 | locus YBR171W, strain sec66, hits give low values 1.01 | locus YBR229C, strain ROT2, hits give low values 1.06 | locus YBR231C, strain swc5, hits give low values 1.01 | locus YBR279W, strain paf1, hits give low values 1.03 | locus YCL011C, strain gbp2, hits give low values 0.997 | locus YCL016C, strain dcc1, hits give low values 0.984 | locus YCL029C, strain bik1, hits give low values 1.04 | locus YCL061C, strain MRC1, hits give low values 0.966 | locus YCL069W, strain vba3, hits give low values 0.984 | locus YCR088W, strain abp1, hits give low values 1 | locus YDL005C, strain med2, hits give low values 0.996 | locus YDL035C, strain GPR1, hits give low values 1.06 | locus YDL040C, strain nat1, hits give low values 1.01 | locus YDL074C, strain BRE1, hits give low values 1.08 | locus YDL101C, strain DUN1, hits give low values 1.03 | locus YDL134C, strain PPH21, hits give low values 0.985 | locus YDL185W, strain tfp1, hits give low values 1.02 | locus YDL192W, strain arf1, hits give low values 0.999 | locus YDR001C, strain nth1, hits give low values 1 | locus YDR069C, strain doa4, hits give low values 0.992 | locus YDR101C, strain arx1, hits give low values 1.03 | locus YDR150W, strain NUM1, hits give low values 1.03 | locus YDR162C, strain NBP2, hits give low values 1.03 | locus YDR195W, strain ref2 1.04 | locus YDR297W, strain sur2, hits give low values 0.986 | locus YDR318W, strain mcm21, hits give low values 1.02 | locus YDR334W, strain swr1, hits give low values 1 | locus YDR335W, strain msn5, hits give low values 1 | locus YDR388W, hits give low values 1.01 | locus YDR392W, strain spt3, hits give low values 0.82 | locus YDR502C, strain sam2, hits give low values 1.02 | locus YEL003W, strain gim4, hits give low values 0.974 | locus YEL037C, strain rad23, hits give low values 1 | locus YEL061C, strain CIN8 (second series), hits give low values 0.999 | locus YER015W, strain faa2, hits give low values 0.987 | locus YER016W, strain bim1, hits give low values 0.994 | locus YER110C, hits give low values 1.03 | locus YER111C, strain swi4, hits give low values 0.987 | locus YER155C, strain BEM2 (second series), hits give low values 0.972 | locus YER155C, strain BEM2, hits give low values 1 | locus YER167W, strain BCK2, hits give low values 1.04 | locus YFR010W, strain ubp6, hits give low values 1 | locus YGL078C, strain dbp3, hits give low values 1.02 | locus YGL086W, strain mad1, hits give low values 1.01 | locus YGL167C, strain pmr1, hits give low values 1 | locus YGL173C, strain kem1, hits give low values 0.992 | locus YGL227W, strain vid30, hits give low values 1 | locus YGL240W, strain doc1, hits give low values 1.02 | locus YGL248W, strain PDE1, hits give low values 1.02 | locus YGL253W, strain hxk2, hits give low values 0.996 | locus YGR078C, strain PAC10, hits give low values 1 | locus YGR135W, strain pre9, hits give low values 0.99 | locus YGR252W, strain gcn5, hits give low values 0.993 | locus YHR013C, strain ard1, hits give low values 1 | locus YHR027C, strain rpn1, hits give low values 0.991 | locus YHR030C, strain SLT2, hits give low values 1.02 and 1.06 | locus YHR079C, strain IRE1 (second series), hits give low values 1.01 | locus YHR079C, strain IRE1, hits give low values 1.04 | locus YHR094C, strain hxt1, hits give low values 1.02 | locus YHR129C, strain ARP1, hits give low values 1.03 | locus YHR142W, strain chs7, hits give low values 1.02 | locus YHR200W, strain rpn10, hits give low values 1.02 | locus YIL066C, strain RNR3, hits give low values 1.02 | locus YIL073C, strain SPO22, hits give low values 1.04 | locus YIL125W, strain kgd1, hits give low values 1.02 | locus YIR030C, strain dcg1, hits give low values 1.01 | locus YJL092W, strain hpr5, hits give low values 1.01 | locus YJL095W, strain BCK1 (second series), hits give low values 0.998 | locus YJL095W, strain BCK1, hits give low values 0.981 and 1.05 | locus YJL115W, strain asf1, hits give low values 0.994 | locus YJL129C, strain trk1, hits give low values 1.01 | locus YJL134W, strain LCB3, hits give low values 1.03 | locus YJL154C, strain vps35, hits give low values 1 | locus YJL164C, strain tpk1, hits give low values 0.99 | locus YJL166W, strain qcr8, hits give low values 0.98 | locus YJL168C, strain set2, hits give low values 1.01 | locus YJL187C, strain SWE1 (second series), hits give low values 1.02 | locus YJL187C, strain SWE1, hits give low values 1 | locus YJR043C, strain POL32, hits give low values 1.03 | locus YJR066W, strain TOR1, hits give low values 1.01 | locus YKL009W, strain mrt4, hits give low values 0.971 | locus YKL068W, hits give low values 1.01 | locus YKL085W, strain MDH1 (second series), hits give low values 1.01 | locus YKL085W, strain MDH1, hits give low values 1.01 | locus YKL160W, strain elf1, hits give low values 0.998 | locus YKR001C, strain vps1, hits give low values 1.05 | locus YKR026C, strain gcn3, hits give low values 1 | locus YKR091W, strain srl3, hits give low values 1 | locus YLL001W, strain dnm1, hits give low values 0.949 | locus YLL026W, hits give low values 0.995 | locus YLL041C, strain sdh2, hits give low values 1 | locus YLR027C, strain aat2, hits give low values 0.989 | locus YLR039C, strain RIC1, hits give low values 0.777 | locus YLR058C, strain SHM2, hits give low values 1.02 | locus YLR102C, strain apc9, hits give low values 1.01 | locus YLR113W, strain HOG1, hits give low values 1.06 | locus YLR221C, strain rsa3, hits give low values 0.976 | locus YLR258W, strain gsy2, hits give low values 0.975 | locus YLR262C, strain YPT6, hits give low values 0.78 | locus YLR268W, strain sec22, hits give low values 1.05 | locus YLR320W, strain mms22, hits give low values 0.941 | locus YLR330W, strain CHS5, hits give low values 1 | locus YLR342W, strain FKS1 (second series), hits give low values 1.03 | locus YLR342W, strain FKS1, hits give low values 0.986 | locus YLR357W, strain rsc2, hits give low values 1.01 | locus YLR370C, strain arc18, hits give low values 1 | locus YLR371W, strain rom2, hits give low values 1.02 | locus YLR384C, strain iki3, hits give low values 0.979 | locus YLR418C, strain cdc73, hits give low values 1.03 | locus YML016C, strain PPZ1, hits give low values 1.05 | locus YML032C, strain rad52, hits give low values 0.977 | locus YML120C, strain ndi1, hits give low values 0.996 | locus YML124C, strain tub3, hits give low values 1.02 | locus YMR058W, strain fet3, hits give low values 0.996 | locus YMR078C, strain ctf18, hits give low values 1.02 | locus YMR125W, strain sto1, hits give low values 1.02 | locus YMR129W, hits give low values 0.989 | locus YMR205C, strain PFK2, hits give low values 0.954 | locus YMR223W, strain ubp8, hits give low values 1 | locus YMR231W, strain pep5, hits give low values 0.99 | locus YMR307W, strain GAS1, hits give low values 1.06 | locus YNL067W, strain RPL9B, hits give low values 1.02 | locus YNL071W, strain lat1, hits give low values 0.999 | locus YNL153C, strain GIM3, hits give low values 1.02 | locus YNL183C, strain NPR1, hits give low values 0.992 | locus YNL209W, strain ssb2, hits give low values 0.994 | locus YNL233W, strain BNI4, hits give low values 1 | locus YNL248C, strain rpa49, hits give low values 0.98 | locus YNL250W, strain rad50, hits give low values 1.02 | locus YNL271C, strain bni1, hits give low values 1.02 | locus YNL298W, strain CLA4, hits give low values 1.02 | locus YNL307C, strain MCK1, hits give low values 1.02 | locus YNL322C, strain KRE1 (second series), hits give low values 0.986 | locus YNL322C, strain KRE1, hits give low values 1.01 | locus YNR049C, strain mso1, hits give low values 1 | locus YNR052C, strain pop2, hits give low values 0.996 | locus YOL012C, strain htz1 1.32 | locus YOL147C, strain pex11, hits give low values 1.02 | locus YOR001W, strain rrp6, hits give low values 0.977 | locus YOR061W, strain CKA2, hits give low values 1.03 | locus YOR069W, strain VPS5, hits give low values 1.01 | locus YOR070C, strain gyp1, hits give low values 0.972 | locus YOR080W, strain dia2, hits give low values 1 | locus YOR083W, strain WHI5, hits give low values 0.983 | locus YOR106W, strain vam3, hits give low values 1.04 | locus YOR136W, strain idh2, hits give low values 1.02 | locus YOR144C, strain elg1, hits give low values 1.02 | locus YOR184W, strain ser1, hits give low values 1.02 | locus YOR231W, strain MKK1, hits give low values 1.06 | locus YOR265W, strain rbl2, hits give low values 0.993 | locus YOR270C, strain vph1, hits give low values 1.02 | locus YOR290C, strain snf2, hits give low values 0.994 | locus YOR316C, strain cot1, hits give low values 1.02 | locus YPL051W, strain arl3, hits give low values 0.956 | locus YPL078C, strain atp4, hits give low values 0.987 | locus YPL106C, strain sse1, hits give low values 1.01 | locus YPL240C, strain hsp82, hits give low values 1 | locus YPL256C, strain CLN2, hits give low values 1.05 | locus YPR119W, strain clb2, hits give low values 1.02 | locus YPR141C, strain kar3, hits give low values 1.02 | locus YPR163C, strain tif3, hits give low values 1.01 | locus YPR167C, strain met16, hits give low values 1.03 | strain wtn01, hits give low values 1.07
